Values joined by “and” are separate entries in the source; they are usually repeats but may differ in a detail not shown here. Equal values may be shown once. Results filed as inconclusive are left out. Where a structure was tested more than once in an assay, its records may differ in their call. Active and inactive are the calls of the source. Unless noted, calls follow the shape of the dose curve; as a rule, active = well fitted curve in the direction sought with a large enough effect in the repeat runs; inconclusive = weak or mixed curves; inactive = no such curve, though single readings can be large; an effect the other way counts as inactive or inconclusive.
Legend:
[1] = qHTS assay to identify small molecule antagonists of the estrogen receptor alpha (ER-alpha) signaling pathway using the BG1 cell line in the presence of 0.1 nM 17-beta-estradiol - cell viability counter screen (AID 1259241); also: nearly all actives have a fitted effect of over 40% in size; also: potency is read from the fitted curve at half-maximal effect
Outline: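 VM7Luc4E2 cells (endogenous ER-alpha, 4×ERE-luciferase), hormone-starved 5 days in charcoal-stripped FBS, were treated with compounds plus 0.1 nM 17beta-estradiol for 22 hr at 37C; viability read in same wells as CellTiter-Fluor live-cell protease fluorescence.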

[2] = qHTS assay to identify small molecule antagonists of the androgen receptor (AR) signaling pathway using the MDA cell line in the presence of 0.5 nM R1881 - cell viability counter screen (AID 1259242); also: nearly all actives have a fitted effect of over 45% in size; also: potency is read from the fitted curve at half-maximal effect
Outline: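 MDA-kb2 cells (MMTV-luciferase, AR/GR responsive) were treated with compounds plus 0.5 nM R1881 (final) for 16 hr at 37C, 0% CO2. Viability was then read in the same wells as live-cell protease fluorescence (CellTiter-Fluor, 30 min).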

[3] = target: Androgen receptor (Homo sapiens) (UniProt P10275); test: qHTS assay to identify small molecule antagonists of the androgen receptor (AR) signaling pathway using the MDA cell line in the presence of 0.5 nM R1881 (AID 1259243); also: nearly all actives have a fitted effect of over 50% in size; also: potency is read from the fitted curve at half-maximal effect
Sequence of Androgen receptor (Homo sapiens) (P10275 whole entry, looked up): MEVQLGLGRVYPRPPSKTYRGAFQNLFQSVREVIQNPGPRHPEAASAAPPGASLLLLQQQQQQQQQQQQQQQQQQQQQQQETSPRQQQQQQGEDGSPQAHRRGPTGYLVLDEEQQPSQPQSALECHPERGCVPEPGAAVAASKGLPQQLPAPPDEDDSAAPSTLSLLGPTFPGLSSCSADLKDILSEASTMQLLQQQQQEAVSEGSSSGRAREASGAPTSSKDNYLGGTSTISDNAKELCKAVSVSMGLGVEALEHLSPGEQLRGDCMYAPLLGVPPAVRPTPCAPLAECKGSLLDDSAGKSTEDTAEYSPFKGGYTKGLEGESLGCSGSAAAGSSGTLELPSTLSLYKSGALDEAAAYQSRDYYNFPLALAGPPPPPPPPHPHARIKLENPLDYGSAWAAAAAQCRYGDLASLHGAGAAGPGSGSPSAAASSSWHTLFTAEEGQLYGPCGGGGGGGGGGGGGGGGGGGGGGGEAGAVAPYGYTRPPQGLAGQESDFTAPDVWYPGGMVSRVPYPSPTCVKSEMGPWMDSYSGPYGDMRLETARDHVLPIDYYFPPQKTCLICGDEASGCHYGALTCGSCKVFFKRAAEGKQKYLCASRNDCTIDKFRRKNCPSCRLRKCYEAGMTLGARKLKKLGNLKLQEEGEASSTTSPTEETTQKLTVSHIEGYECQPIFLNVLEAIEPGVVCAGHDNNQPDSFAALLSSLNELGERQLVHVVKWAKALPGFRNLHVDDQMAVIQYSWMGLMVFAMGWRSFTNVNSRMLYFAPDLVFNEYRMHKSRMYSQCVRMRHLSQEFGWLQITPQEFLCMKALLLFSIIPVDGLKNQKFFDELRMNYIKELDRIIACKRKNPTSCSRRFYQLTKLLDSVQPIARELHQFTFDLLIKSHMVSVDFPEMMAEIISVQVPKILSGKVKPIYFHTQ
Outline: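 MDA-kb2 cells (MMTV-luciferase, responsive to AR and GR) at 3,000/well, rested 5 h at 37C, 0% CO2, then given compounds plus 0.5 nM R1881 (final) for 16 hr. Luciferase read with ONE-Glo after 30 min at room temperature.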

[4] = qHTS assay to identify small molecule HDAC inhibitors (AID 1259364); also: top concentration of the series differs between compounds; nearly all actives have a fitted effect of over 45% in size
Outline: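 Wild-type HCT-116 cells, plated overnight at 37 C, exposed to compounds 2 hr at 37 C; luminogenic HDAC-Glo substrate then added 30 min at room temperature. Luminescence reports relative endogenous class I/II HDAC activity.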

[5] = qHTS assay to identify small molecule HDAC inhibitors - cell viability counter screen (AID 1259365); also: series mostly up to about 92 µM; nearly all actives have a fitted effect of over 50% in size
Outline: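 Wild-type HCT-116 cells were seeded at 1,500 per well, incubated overnight at 37 C, then exposed to compounds in DMSO for 2hr. Viability was read by CellTiter-Glo luminescence after 30min at room temperature.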

[6] = qHTS assay to identify small molecule agonists of the sonic hedgehog signaling (Shh) pathway (AID 1259368; calls by dose curve; also: series mostly up to about 92 µM; nearly all actives have a fitted effect of over 15% in size)
Outline: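 NIH/3T3-derived 3T3Gli1-Luc cells with stably integrated Gli1-driven firefly luciferase, 2,000 cells/well, compounds added after 4 hr. Incubated 24 hr at 37C, 5% CO2; luminescence read after 30 min with luciferase reagent at room temperature.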

[7] = qHTS assay to identify small molecule antagonists of the sonic hedgehog signaling (Shh) pathway (AID 1259369; calls by dose curve; also: nearly all actives have a fitted effect of over 45% in size; also: potency is read from the fitted curve at half-maximal effect)
Outline: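 NIH/3T3-derived Gli1-Luc reporter cells plated 4 h, dosed with compound, then stimulated with conditioned medium for 24 h at 37 C. Firefly luciferase luminescence read after 30 min with detection reagent at room temperature.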

[8] = qHTS assay to identify small molecule agonists of the estrogen receptor beta (ER-beta) signaling pathway - cell viability counter screen (AID 1259380); also: nearly all actives have a fitted effect of over 30% in size; also: potency is read from the fitted curve at half-maximal effect
Outline: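 ER-beta-UAS-bla HEK293T cells in medium with 2% charcoal-stripped FBS, pre-incubated 6 hr, then treated 16 hr at 37C. Cytotoxicity read in the same wells by CellTiter-Glo luminescence after 30 min at room temperature.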

[9] = target: Androgen receptor (Homo sapiens) (UniProt P10275); test: qHTS assay to identify small molecule agonists of the androgen receptor (AR) signaling pathway in the presence of an antagonist (AID 1259381; calls by dose curve; also: nearly all actives have a fitted effect of over 15% in size)
Outline: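 MDA-kb2 cells carrying MMTV-luciferase (AR/GR responsive), 3,000 cells/well, co-treated with 3.0 uM nilutamide final. Compounds at 15 concentrations, 16 hr at 37C without CO2. Luciferase luminescence read after 30 min with ONE-Glo.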

[10] = qHTS assay to identify small molecule antagonists of the estrogen receptor beta (ER-beta) signaling pathway - cell viability counter screen (AID 1259382); also: nearly all actives have a fitted effect of over 55% in size; also: potency is read from the fitted curve at half-maximal effect; as to activity change, negative = cytotoxicity: series mostly up to about 92 µM
Outline: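 ER-beta-UAS-bla HEK293T cells in 2% charcoal-stripped FBS medium, treated with compound plus 1 nM 17-beta-estradiol for 16 h at 37C. Viability read by CellTiter-Glo luminescence after 30 min at room temperature in the same wells.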

[11] = qHTS assay to identify small molecule agonists or antagonists of the thyroid stimulating hormone receptor (TSHR) signaling pathway - wild type cell line counter screen (AID 1259384; calls by dose curve)
Outline: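 Wild-type HEK293 cells were plated 18 h at 37 C/5% CO2, pin-dosed with compound plus Ro20-1724 medium, held 30 min at room temperature, then given cAMP-d2 and anti-cAMP-cryptate; fluorescence was read after 1 h. Fifteen concentrations, triplicate.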

[12] = target: Thyrotropin receptor (Homo sapiens) (UniProt P16473); test: qHTS assay to identify small molecule antagonists of the thyroid stimulating hormone receptor (TSHR) signaling pathway (AID 1259385; calls by dose curve; also: nearly all actives have a fitted effect of over 20% in size)
Sequence of Thyrotropin receptor (Homo sapiens) (P16473 whole entry, looked up): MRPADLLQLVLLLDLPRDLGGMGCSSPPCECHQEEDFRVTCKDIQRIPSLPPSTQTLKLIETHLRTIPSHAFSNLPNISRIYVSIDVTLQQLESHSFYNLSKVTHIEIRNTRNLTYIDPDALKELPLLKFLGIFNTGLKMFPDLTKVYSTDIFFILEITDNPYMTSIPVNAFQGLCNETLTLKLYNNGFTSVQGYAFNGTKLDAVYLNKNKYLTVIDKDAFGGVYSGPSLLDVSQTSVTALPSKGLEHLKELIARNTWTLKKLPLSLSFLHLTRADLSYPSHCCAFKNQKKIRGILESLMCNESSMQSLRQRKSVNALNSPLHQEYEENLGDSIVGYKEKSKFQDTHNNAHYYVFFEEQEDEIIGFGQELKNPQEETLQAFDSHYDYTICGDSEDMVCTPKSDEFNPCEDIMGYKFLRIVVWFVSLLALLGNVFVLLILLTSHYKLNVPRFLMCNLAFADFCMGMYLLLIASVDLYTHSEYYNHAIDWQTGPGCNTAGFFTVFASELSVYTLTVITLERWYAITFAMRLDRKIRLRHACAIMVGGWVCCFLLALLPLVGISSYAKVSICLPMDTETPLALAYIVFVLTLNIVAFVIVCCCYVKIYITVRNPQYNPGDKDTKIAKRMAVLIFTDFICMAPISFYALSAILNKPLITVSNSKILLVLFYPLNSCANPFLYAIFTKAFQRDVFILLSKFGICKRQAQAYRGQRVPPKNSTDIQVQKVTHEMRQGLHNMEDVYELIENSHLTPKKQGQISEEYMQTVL
Outline: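 TSHR-HEK293 cells were plated and held 18 h at 37C/5% CO2, then given compound plus Ro20-1724 and stimulated with TSH at 1.5 ng/mL final. After 30 min at room temperature, cAMP was detected with cAMP-d2/anti-cAMP-cryptate (1 h) by fluorescence.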

[13] = qHTS assay to identify small molecule phospholipidosis (PLD) inducers (AID 1259344; active = well fitted curve in the direction sought with a large enough effect; an effect the other way counts as inactive or inconclusive; also: potency is read from the fitted curve at half-maximal effect)
Outline: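 HepG2 cells on collagen I, attached 4 h at 37 C, were co-treated with compound and LipidTOX Red dye for 24 h at 37 C, then fixed with paraformaldehyde plus Hoechst 33342 and imaged by high-content microscopy for phospholipid accumulation.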

[14] = qHTS assay to identify small molecule agonists of the sonic hedgehog signaling (Shh) pathway - cell viability counter screen (AID 1259366); also: nearly all actives have a fitted effect of over 50% in size; also: potency is read from the fitted curve at half-maximal effect
Outline: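 NIH/3T3-derived 3T3 Gli1-Luc cells (stable Gli1-responsive firefly luciferase reporter) were seeded, rested 4 hr at 37 C/5% CO2, then exposed to compounds in DMSO for 24 hr; viability was read by CellTiter-Fluor fluorescence in the same wells.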

[15] = qHTS assay to identify small molecule antagonists of the sonic hedgehog signaling (Shh) pathway - cell viability counter screen (AID 1259367); also: nearly all actives have a fitted effect of over 55% in size; also: potency is read from the fitted curve at half-maximal effect
Outline: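 NIH/3T3-derived Gli1-Luc reporter cells (2,000 per well) rested 4 hr at 37 C, then received DMSO compounds plus conditioned medium. After 23 hr of treatment, CellTiter-Fluor was added for 1 hr at 37C and fluorescence read.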

[16] = qHTS assay to identify small molecule agonists of the androgen receptor (AR) signaling pathway in the presence of an antagonist - cell viability counter screen (AID 1259379); also: nearly all actives have a fitted effect of over 25% in size; also: potency is read from the fitted curve at half-maximal effect;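 as to activity change, negative = cytotoxicity: MDA-kb2 human breast cancer cells carrying an MMTV luciferase reporter; series mostly up to about 92 µM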
Outline: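 MDA-kb2 cells (MMTV-luciferase, AR/GR), 3,000/well, 5 h attachment, then 3.0 µM nilutamide (final) and compounds at 15 concentrations. Viability by CellTiter-Fluor fluorescence after 16 h at 37 °C, 0% CO2, in the reporter wells.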

[17] = target: Estrogen receptor beta (Homo sapiens) (UniProt Q92731); test: qHTS assay to identify small molecule agonists of the estrogen receptor beta (ER-beta) signaling pathway (AID 1259377; active = well fitted activation curve with a large enough effect in the signal ratio in the repeat runs, not every such curve was filed as active; the % refers to the signal ratio)
Sequence of Estrogen receptor beta (Homo sapiens) (Q92731 whole entry, looked up): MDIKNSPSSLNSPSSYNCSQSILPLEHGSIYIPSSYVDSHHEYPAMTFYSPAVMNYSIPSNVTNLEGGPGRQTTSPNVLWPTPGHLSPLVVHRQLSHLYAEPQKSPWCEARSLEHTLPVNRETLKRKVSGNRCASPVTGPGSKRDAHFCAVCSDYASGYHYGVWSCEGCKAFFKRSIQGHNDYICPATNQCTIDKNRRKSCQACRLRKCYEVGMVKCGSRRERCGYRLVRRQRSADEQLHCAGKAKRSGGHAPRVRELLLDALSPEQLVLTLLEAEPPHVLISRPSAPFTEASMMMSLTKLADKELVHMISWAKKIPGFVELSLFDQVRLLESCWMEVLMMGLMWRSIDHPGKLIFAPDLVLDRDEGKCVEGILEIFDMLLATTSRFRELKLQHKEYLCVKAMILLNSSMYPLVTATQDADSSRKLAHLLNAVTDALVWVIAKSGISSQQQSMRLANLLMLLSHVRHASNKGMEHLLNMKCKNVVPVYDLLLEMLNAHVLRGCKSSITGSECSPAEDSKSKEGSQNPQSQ
Outline: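 ER-beta-UAS-bla HEK293T (GripTite) cells carrying a UAS-driven beta-lactamase reporter, in medium with 2% charcoal-stripped FBS, were exposed to compounds for 16 hr at 37C; LiveBLAzer B/G FRET substrate was then added and fluorescence read after 2 hours at room temperature.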

[18] = target: Estrogen receptor beta (Homo sapiens) (UniProt Q92731); test: qHTS assay to identify small molecule antagonists of the estrogen receptor beta (ER-beta) signaling pathway (AID 1259378; active = well fitted inhibition curve with a large enough effect in the signal ratio in the repeat runs, not every such curve was filed as active; the % refers to the signal ratio; also: potency is read from the fitted curve at half-maximal effect)
Outline: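 ER-beta-UAS-bla HEK293T (GripTite) cells in 2% charcoal-stripped FBS medium were preincubated 6 hr at 37C, dosed with compound, then stimulated with 1 nM E2 (final) for 16 hr; beta-lactamase reporter read by B/G FRET fluorescence after 2 hr substrate loading.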

[19] = target: Estrogen receptor (Homo sapiens) (UniProt P03372); test: qHTS assay to identify small molecule antagonists of the estrogen receptor alpha (ER-alpha) signaling pathway using the BG1 cell line in the presence of 0.1 nM 17-beta-estradiol (AID 1259244); also: nearly all actives have a fitted effect of over 50% in size; also: potency is read from the fitted curve at half-maximal effect
Sequence of Estrogen receptor (Homo sapiens) (P03372 whole entry, looked up): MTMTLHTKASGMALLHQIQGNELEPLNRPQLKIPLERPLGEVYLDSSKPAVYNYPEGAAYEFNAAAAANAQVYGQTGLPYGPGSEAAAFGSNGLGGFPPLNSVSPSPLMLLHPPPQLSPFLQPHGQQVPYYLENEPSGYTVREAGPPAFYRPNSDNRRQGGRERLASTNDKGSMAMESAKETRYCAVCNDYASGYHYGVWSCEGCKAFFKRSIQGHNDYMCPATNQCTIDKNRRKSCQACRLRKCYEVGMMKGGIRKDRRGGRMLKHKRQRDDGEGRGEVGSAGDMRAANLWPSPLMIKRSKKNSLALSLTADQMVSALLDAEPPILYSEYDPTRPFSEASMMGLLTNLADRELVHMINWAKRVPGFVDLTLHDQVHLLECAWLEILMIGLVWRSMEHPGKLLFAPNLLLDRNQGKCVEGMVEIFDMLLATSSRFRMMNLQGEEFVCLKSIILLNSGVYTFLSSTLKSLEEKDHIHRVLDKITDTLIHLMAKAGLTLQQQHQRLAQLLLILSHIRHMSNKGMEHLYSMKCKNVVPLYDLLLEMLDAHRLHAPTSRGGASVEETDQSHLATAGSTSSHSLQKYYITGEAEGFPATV
Outline: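 VM7Luc4E2 cells (endogenous full-length ER-alpha, 4×ERE-luciferase), kept 5 days in phenol red-free, charcoal-stripped FBS medium; 4,000 cells/well. Compounds added with 0.1 nM (final) 17beta-estradiol, 22 hr at 37C; luminescence read with ONE-Glo after 30 min.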

[20] = target: Estrogen receptor (Homo sapiens) (UniProt P03372); test: qHTS assay to identify small molecule agonists of the estrogen receptor alpha (ER-alpha) signaling pathway in the presence of an antagonist (AID 1259383; calls by dose curve; also: top concentration of the series differs between compounds; nearly all actives have a fitted effect of over 15% in size)
Outline: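 VM7Luc4E2 cells express endogenous full-length ER-alpha with an ERE-luciferase reporter and were hormone-deprived for 5 days. Compounds at 15 concentrations were added with 10.0nM ICI-182,780 for 22hr at 37C. Luminescence was read with ONE-Glo.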
% is scaled to controls: 0 for no effect and ±100 for the full control effect.

Oc1ccc2c(c1)-c1ccccc1C2
inactive: Potency [1] | Potency [2] | Potency [4] | Potency [5] | Potency [6] | Potency [8] | Potency [9] | Potency [10] | outcome [11] | Potency [12]
active: Potency [3] 7.7 µM | Potency [7] 13.7 µM

Cc1onc(-c2c(Cl)cccc2Cl)c1C(=O)N[C@@H]1C(=O)N2[C@@H]1SC(C)(C)[C@@H]2C(=O)O
inactive: Potency [1] | Potency [2] | Potency [3] | Potency [13] | Potency [4] | Potency [5] | Potency [14] | Potency [15] | Potency [6] | Potency [7] | Potency [16] | Potency [8] | Potency [9] | Potency [10] | outcome [11]

C[C@@H](NCCCc1cccc(C(F)(F)F)c1)c1cccc2ccccc12
active: Potency [2] 23.7 µM | Potency [3] 18.8 µM | Potency [7] 18.8 µM | Potency [18] 10.6 µM | Potency [8] 21.1 µM | Potency [10] 18.8 µM
inactive: Potency [1] | Potency [13] | Potency [4] | Potency [5] | Potency [6] | Potency [17] | Potency [9] | outcome [11]

Oc1ccc(Cl)cc1Sc1cc(Cl)ccc1O
30.6 µM (active) and inactive: Potency [14]
inactive: Potency [1] | Potency [13] | Potency [4] | Potency [5] | Potency [6] | Potency [20]
active: Potency [2] 29.8 µM | Potency [19] 30.6 µM and 29.8 µM | Potency [7] 26.6 µM | Potency [18] 18.8 µM | Potency [16] 21.6 µM and 26.6 µM | Potency [8] 48.5 µM and 29.8 µM | Potency [10] 48.5 µM

Cc1cc(C2CCCCC2)n(O)c(=O)c1
inactive: Potency [2] | Potency [13] | Potency [4] | Potency [5] | Potency [6] | Potency [8] | Potency [10] | Potency [20] | outcome [11] | Potency [12]
active: Potency [1] 11.9 µM | Potency [19] 6.68 µM | Potency [15] 15 µM | Potency [7] 1.19 µM

COC(=O)C1=C(C)NC(C)=C(C(=O)OCC(C)C)C1c1ccccc1[N+](=O)[O-] (stereo not given)
inactive: Potency [1] | Potency [2] | Potency [13] | Potency [5] | Potency [6] | Potency [16] | Potency [10] | outcome [11] | Potency [12]
48.6 µM (active) and inactive: Potency [19]
active: Potency [14] 30.6 µM | Potency [15] 61.1 µM | Potency [7] 12.2 µM

Cc1c(C)c2c(c(C)c1O)CCC(C)(COc1ccc(CC3SC(=O)NC3=O)cc1)O2 (stereo not given)
54.5 µM (active) and inactive: Potency [3]
active: Potency [7] 54.5 µM | Potency [8] 11.9 µM
inactive: Potency [1] | Potency [2] | Potency [4] | Potency [5] | Potency [14] | Potency [15] | Potency [6] | Potency [16] | Potency [9] | Potency [10] | Potency [20] | outcome [11] | Potency [12]

COc1c(C)c2c(c(O)c1C/C=C(\C)CCC(=O)O)C(=O)OC2
inactive: Potency [1] | Potency [2] | Potency [19] | Potency [13] | Potency [4] | Potency [5] | Potency [14] | Potency [6] | Potency [7] | Potency [17] | Potency [20]
active: Potency [8] 0.133 µM

Cc1onc(-c2ccccc2Cl)c1C(=O)N[C@@H]1C(=O)N2[C@@H]1SC(C)(C)[C@@H]2C(=O)O
inactive: Potency [1] | Potency [2] | Potency [19] | Potency [13] | Potency [4] | Potency [5] | Potency [14] | Potency [6] | Potency [7] | Potency [17] | Potency [18] | Potency [16] | Potency [8] | Potency [10] | outcome [11] | Potency [12]

CCCCCOc1ccccc1/C(=C\SC)n1ccnc1
inactive: Potency [1] | Potency [2] | Potency [5] | Potency [14] | Potency [15] | Potency [6] | Potency [7] | Potency [17] | Potency [16] | Potency [9] | Potency [20] | outcome [11] | Potency [12]
active: Potency [3] 21.1 µM | Potency [18] 10.6 µM | Potency [8] 23.7 µM | Potency [10] 29.8 µM

O=C(Oc1ccccc1)c1ccccc1C(=O)Oc1ccccc1
active: Potency [3] 54.5 µM | Potency [18] 48.6 µM
inactive: Potency [1] | Potency [2] | Potency [19] | Potency [5] | Potency [15] | Potency [6] | Potency [9] | Potency [10]

CCN1/C(=C/C=C/c2sc3ccccc3[n+]2CC)Sc2ccccc21
inactive: activity change, negative = inhibition [4] -19.9% [at 19 µM] | activity change, negative = cytotoxicity [5] -13.9% [at 19 µM] | activity change [6] -1.72% [at 18.9 µM, stronger effect = higher value] | activity change, negative = inhibition [7] -19% [at 19 µM] | activation [20] -11.7% [at 19 µM] | cAMP activity change [11] -0.304% [at 18.9 µM]
active: Potency [1] 2.31 µM | Potency [2] 0.82 µM | Potency [19] 0.58 µM | Potency [13] 22.4 µM | Potency [14] 4.61 µM | Potency [15] 5.17 µM | Potency [10] 11.6 µM

CCCCCCCCCCC=O
inactive: Potency [1] | Potency [2] | Potency [3] | Potency [4] | Potency [5] | Potency [14] | Potency [6] | Potency [7] | Potency [16] | Potency [8] | Potency [9] | Potency [10] | outcome [11] | Potency [12]

Source: PubChem BioAssay (Tox21)
